{"source": "PubChem BioAssay", "note": "Records with an inconclusive call do not appear. Active and inactive are the calls of the source. Unless noted, no cut-off is given here; in the data, nearly all actives have AC50 up to about 26 µM.", "data": [{"system": "not listed separately", "assay": "EMT-state selective cytotoxicity in co-culture – imaging, PC-3E GFP, TEM4-18 mCherry, primary screen (AID 1345086);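 note: cells exposed to compound for 72 h before imaging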", "details": "PC-3E GFP / TEM4-18 mCherry co-culture, imaging cell counts; measured here: mesenchymal TEM4-18 mCherry cell survival; at 1 µM", "values": [{"smiles": "C#CCN(C)Cc1ccccc1", "normalised cell number": 1.05}, {"smiles": "O=C1C(=O)c2ccccc2C(O)=C1C1CCC(c2ccc(Cl)cc2)CC1", "note": "(stereo not drawn)", "normalised cell number": 0.98}, {"smiles": "CN1CCN(CC(=O)N2c3ccccc3C(=O)Nc3cccnc32)CC1", "normalised cell number": 0.97}, {"smiles": "COCCc1ccc(OCC(O)CNC(C)C)cc1", "note": "(stereo not drawn)", "normalised cell number": 0.95}, {"smiles": "CCCCNc1ccc(C(=O)OCCN(C)C)cc1", "normalised cell number": 1.27}, {"smiles": "CCCCC1C(=O)N(c2ccccc2)N(c2ccccc2)C1=O", "normalised cell number": 1.19}, {"smiles": "O=C1NCC2(CCN(CCc3ccccc3)CC2)O1", "normalised cell number": 1.12}, {"smiles": "CN(C)CCC(c1ccccc1)c1ccccn1", "note": "(stereo not drawn)", "normalised cell number": 0.95}, {"smiles": "Nc1ccc(N=Nc2ccccc2)c(N)n1", "normalised cell number": 0.92}, {"smiles": "O=C(CCCN1CCN(c2ccccn2)CC1)c1ccc(F)cc1", "normalised cell number": 1.22}, {"smiles": "C[N+](C)(C)CCOC(N)=O", "normalised cell number": 1.03}, {"smiles": "CCO/C([O-])=N/c1c[n+](N2CCOCC2)no1", "normalised cell number": 0.94}, {"smiles": "CNC1(C)C2CCC(C2)C1(C)C", "note": "(stereo not drawn)", "normalised cell number": 0.97}, {"smiles": "CC(=O)Oc1ccc(C(c2ccc(OC(C)=O)cc2)c2ccccn2)cc1", "normalised cell number": 1.06}, {"smiles": "COc1ccccc1OCC(O)CO", "note": "(stereo not drawn)", "normalised cell number": 1.17}, {"smiles": "CN(C)C(=O)Oc1cccc([N+](C)(C)C)c1", "normalised cell number": 1.04}]}, {"system": "Aerobactin synthetase IucA (Klebsiella pneumoniae)", "assay": "inhibition of K. pneumoniae IucA enzyme – biochemical, Tocris library, absorbance (AID 1345561; call rule not given here;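 note: 100% = enzyme without compound and 0% = no enzyme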)", "details": "purified IucA enzyme assay, absorbance (OD) read-out; stronger effect = lower value;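 tested at 8 µM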", "values": [{"smiles": "C[C@@](Cc1ccc(O)c(O)c1)(NN)C(=O)O", "remaining activity": "93.6% (inactive)"}, {"smiles": "CCC(=O)O[C@]1(C(=O)SCF)[C@H](C)C[C@H]2[C@@H]3C[C@H](F)C4=CC(=O)C=C[C@]4(C)[C@@]3(F)[C@@H](O)C[C@@]21C", "remaining activity": "125% (inactive)"}, {"smiles": "C=C[C@@]1(C)CC(=O)[C@]2(O)[C@@]3(C)[C@@H](O)CCC(C)(C)[C@@H]3[C@H](O)[C@H](OC(C)=O)[C@@]2(C)O1", "remaining activity": "113% (inactive)"}, {"smiles": "CC(C)NC[C@@H](O)COc1cccc2ccccc12", "remaining activity": "109% (inactive)"}, {"smiles": "NC(N)=N/N=C/c1c(Cl)cccc1Cl", "remaining activity": "99.1% (inactive)"}]}, {"system": "not listed separately", "assay": "viability loss in pontine glioma line – cell-based, SU-DIPG-XVII, MIPE5.0, CellTiter-Glo, qHTS, dose response (AID 1347060);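 for AC50: cells exposed to compound for 48 hours before viability readout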", "details": "CellTiter-Glo ATP luminescence", "values": [{"smiles": "NC(=O)c1ncn([C@@H]2O[C@H](CO)[C@@H](O)[C@H]2O)c1O", "outcome": "inactive"}, {"smiles": "CCN1CCN(C(=O)N[C@@H](C(=O)N[C@@H]2C(=O)N3C(C(=O)O)=C(CSc4nnnn4C)CS[C@H]23)c2ccc(O)cc2)C(=O)C1=O", "AC50": "26.3 µM (active)"}, {"smiles": "CC(C)(C)NC(=O)[C@H]1CC[C@H]2[C@@H]3CC[C@H]4NC(=O)C=C[C@]4(C)[C@H]3CC[C@]12C", "outcome": "inactive"}, {"smiles": "CC(=O)O[C@H]1C[C@@H]2CC[C@@H]3[C@H](CC[C@@]4(C)[C@H]3C[C@H]([N+]3(C)CCCCC3)[C@@H]4OC(C)=O)[C@@]2(C)C[C@@H]1N1CCCCC1", "outcome": "inactive"}, {"smiles": "CNC[C@H](O)c1ccc(O)c(O)c1", "outcome": "inactive"}, {"smiles": "Nc1ccc(S(N)(=O)=O)cc1", "outcome": "inactive"}, {"smiles": "C#C[C@]1(O)CC[C@H]2[C@@H]3CCc4cc(O)ccc4[C@H]3CC[C@@]21C", "AC50": "16.6 µM (active)"}, {"smiles": "C[N+]1(C)[C@@H]2CC(OC(=O)[C@H](CO)c3ccccc3)C[C@H]1[C@@H]1O[C@@H]12", "note": "(stereo partly drawn)", "outcome": "inactive"}, {"smiles": "CO[C@@]12[C@H](COC(N)=O)C3=C(C(=O)C(C)=C(N)C3=O)N1C[C@@H]1N[C@@H]12", "AC50": "0.417 µM (active)"}, {"smiles": "CC(=O)O[C@]1(C(C)=O)CC[C@H]2[C@@H]3C=C(Cl)C4=CC(=O)[C@@H]5C[C@@H]5[C@]4(C)[C@H]3CC[C@@]21C", "AC50": "23.5 µM (active)"}, {"smiles": "CCC(=O)O[C@]1(C(=O)SCF)[C@H](C)C[C@H]2[C@@H]3C[C@H](F)C4=CC(=O)C=C[C@]4(C)[C@@]3(F)[C@@H](O)C[C@@]21C", "outcome": "inactive"}, {"smiles": "COC(=O)[C@@H]1[C@H]2C[C@H]3c4[nH]c5ccccc5c4CCN3C[C@@H]2CC[C@@H]1O", "outcome": "inactive"}, {"smiles": "CC1(C)O[C@@H]2C[C@H]3[C@@H]4C[C@H](F)C5=CC(=O)C=C[C@]5(C)[C@@]4(F)[C@@H](O)C[C@]3(C)[C@]2(C(=O)CO)O1", "outcome": "inactive"}, {"smiles": "CCOC(=O)O[C@]1(C(=O)OCCl)CC[C@H]2[C@@H]3CCC4=CC(=O)C=C[C@]4(C)[C@H]3[C@@H](O)C[C@@]21C", "outcome": "inactive"}, {"smiles": "CCCCC(=O)O[C@]1(C(=O)CO)[C@@H](C)C[C@H]2[C@@H]3CCC4=CC(=O)C=C[C@]4(C)[C@@]3(F)[C@@H](O)C[C@@]21C", "outcome": "inactive"}, {"smiles": "NC[C@H](O)c1ccc(O)c(O)c1", "outcome": "inactive"}]}, {"system": "not listed separately", "assay": "viability loss in pontine glioma line – cell-based, SU-DIPG-XIII, MIPE4.0, CellTiter-Glo, qHTS, dose response (AID 1347061; cut-off not given, nearly all actives have AC50 up to about 37 µM;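 note: cells exposed to compound for 48 hours before readout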)", "details": "CellTiter-Glo ATP luminescence", "values": [{"smiles": "NC(=O)c1ncn([C@@H]2O[C@H](CO)[C@@H](O)[C@H]2O)c1O", "outcome": "inactive"}, {"smiles": "CC(C)(C)NC(=O)[C@H]1CC[C@H]2[C@@H]3CC[C@H]4NC(=O)C=C[C@]4(C)[C@H]3CC[C@]12C", "AC50": "11.8 µM (active)"}, {"smiles": "CC(=O)O[C@H]1C[C@@H]2CC[C@@H]3[C@H](CC[C@@]4(C)[C@H]3C[C@H]([N+]3(C)CCCCC3)[C@@H]4OC(C)=O)[C@@]2(C)C[C@@H]1N1CCCCC1", "outcome": "inactive"}, {"smiles": "CNC[C@H](O)c1ccc(O)c(O)c1", "outcome": "inactive"}, {"smiles": "Nc1ccc(S(N)(=O)=O)cc1", "outcome": "inactive"}, {"smiles": "C[N+]1(C)[C@@H]2CC(OC(=O)[C@H](CO)c3ccccc3)C[C@H]1[C@@H]1O[C@@H]12", "note": "(stereo partly drawn)", "outcome": "inactive"}, {"smiles": "O=c1[nH]c(=O)n([C@H]2C[C@H](O)[C@@H](CO)O2)cc1F", "AC50": "13.2 µM (active)"}, {"smiles": "COC(=O)[C@@H]1[C@H]2C[C@H]3c4[nH]c5ccccc5c4CCN3C[C@@H]2CC[C@@H]1O", "outcome": "inactive"}, {"smiles": "CC1(C)O[C@@H]2C[C@H]3[C@@H]4C[C@H](F)C5=CC(=O)C=C[C@]5(C)[C@@]4(F)[C@@H](O)C[C@]3(C)[C@]2(C(=O)CO)O1", "outcome": "inactive"}, {"smiles": "CCOC(=O)O[C@]1(C(=O)OCCl)CC[C@H]2[C@@H]3CCC4=CC(=O)C=C[C@]4(C)[C@H]3[C@@H](O)C[C@@]21C", "outcome": "inactive"}, {"smiles": "Cc1onc(-c2ccccc2)c1C(=O)N[C@@H]1C(=O)N2[C@@H]1SC(C)(C)[C@@H]2C(=O)O", "outcome": "inactive"}]}]}
